# Results from PubChem BioAssay.
# The list shows a part of the results. Active and inactive are the calls of the source.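 How the source made its calls, unless noted: active means GFP response above 150% of the DMSO level; inconclusive means fewer than 70 events counted for a yeast strain; inactive means the rest.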
# Tests used:
# [1] = RPL19A-GFP modulators, yeast TOR pathway, confirmation, cell-based, S. cerevisiae, flow cytometry, cherry picks, mother/daughter gates (AID 2270;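 active means GFP response below 50% of the DMSO control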); conditions: S. cerevisiae RPL19A-GFP strain, 3 h, at 10 µM, stronger effect = lower value, 100 = same GFP as DMSO wells
# [2] = LAP4-GFP expression modulators in yeast, confirmation, cell-based, cherry picks, flow cytometry, mother/daughter gates (AID 2271;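 active means GFP response above 150% of the DMSO control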;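 further: ratio of sample to DMSO plate mean so 100% equals DMSO level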); conditions: S. cerevisiae LAP4-GFP strain, 3 h, at 10 µM, stronger effect = higher value, 100 means same as DMSO control
# [3] = modulators of MEP2-GFP levels in yeast, confirmation, S. cerevisiae, flow cytometry GFP, cherry picks (AID 2272;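 active means GFP response above 150% of the DMSO control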;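 further: ratio of well signal to plate DMSO mean so 100% equals DMSO level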); conditions: S. cerevisiae MEP2-GFP strain, 3 h, at 10 µM, stronger effect = higher value
# [4] = AGP1-GFP expression modulators, hit retest, confirmation, cell-based, flow cytometry, S. cerevisiae, cherry picks (AID 2273);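 further: median GFP channel fluorescence over the whole cell population gate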; conditions: S. cerevisiae AGP1-GFP strain, 3 h, at 10 µM
# [5] = modulators of CIT2-GFP expression in yeast, confirmation, S. cerevisiae, GFP fusion, cherry picks, mother/daughter gates (AID 2274); conditions: S. cerevisiae CIT2-GFP strain, flow cytometry, 3 h, at 10 µM, stronger effect = higher value
# [6] = compound autofluorescence in yeast s288c, dose response, artefact control for yeast TOR pathway GFP screen, s288c strain (AID 2757;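 active means fluorescence span over the dose series, or activity score, above about 33, limit read from the data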;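 further: thousands of bead-calibrated equivalent soluble fluorophore molecules from median cell fluorescence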); conditions: S. cerevisiae s288c, 520 nm autofluorescence, flow cytometry, 3 h; at 33 µM; stronger effect = higher value; zero means same as solvent-only cells
# [7] = measured here: daughter cell gate response
# [8] = measured here: mother cell gate response
# [9] = measured here: daughter cell gate
# [10] = measured here: mother cell gate
SMILES,GFP response vs DMSO [1],GFP response relative to DMSO [2],"GFP response relative to DMSO [2, 7] [%]","GFP response relative to DMSO [2, 8] [%]",GFP response vs DMSO [3],"GFP response, % of DMSO [4]","GFP response, % of DMSO [5]","GFP response, % of DMSO [5, 9] [%]","GFP response, % of DMSO [5, 10] [%]","GFP response vs DMSO [1, 9] [%]","GFP response vs DMSO [1, 10] [%]",fluorescence change (kMESF span) [6]
CCC(=O)Nc1ccc(NC(=O)c2cc3ccccc3o2)c(OC)c1,100% (inactive),94.4% (inactive),95.9,96.2,101% (inactive),100% (inactive),94.4% (inactive),95.6,88.2,,,
Cc1ccc(C2CCN(C(=S)Nc3cccc(Cl)c3)C2)cc1 (configuration not stated),96.2% (inactive),119% (inactive),,,97.5% (inactive),93.2% (inactive),92.1% (inactive),90.9,95.6,95.7,97.4,
CCCc1[nH]nc2c1C(c1ccc(OC(=O)N3CCOCC3)c(OC)c1)C(C#N)=C(N)O2 (configuration not stated),100% (inactive),102% (inactive),,,100% (inactive),97.8% (inactive),97.8% (inactive),89.9,97.7,101,95.4,
O=C(Nc1c(-c2ccccc2)nc2c(Br)cc(Br)cn12)c1ccco1,94.5% (inactive),92.9% (inactive),,,103% (inactive),98.8% (inactive),100% (inactive),85.2,90.4,94.7,92.1,
Cc1cc(NCCOCCO)n2ncc(-c3ccc(Cl)cc3)c2n1,94.3% (inactive),100% (inactive),,,106% (inactive),105% (inactive),102% (inactive),102,96.8,93.1,89.1,
Nc1ccc(-c2c3ccc(=O)cc-3oc3cc(O)ccc23)cc1C(=O)O,103% (inactive),150% (active),,,248% (active),107% (inactive),140% (inactive),,,96.4,104,
Cc1ccc(N2C(=O)C3C4C=CC(CNC(=S)Nc5cccc(Cl)c5)(O4)C3C2=O)cc1 (configuration not stated),101% (inactive),97% (inactive),99.1,97.3,101% (inactive),98.4% (inactive),97.3% (inactive),99.2,89.5,,,
Cc1cccc(CS(=O)(=O)c2ncc(Cl)c(C(=O)Nc3nnc(C(C)C)s3)n2)c1,96.7% (inactive),106% (inactive),108,105,99.3% (inactive),102% (inactive),103% (inactive),99.3,104,,,
Cc1ccccc1NC(=O)COC(=O)c1cc(=O)c2ccccc2o1,99.7% (inactive),98.7% (inactive),98.7,86,97.8% (inactive),95.4% (inactive),104% (inactive),,,,104,
CCOC(=O)C(C(=O)OCC)C(C(=O)OCC)N1CCOCC1 (configuration not stated),74.1% (inactive),182% (active),158,165,108% (inactive),90.2% (inactive),86.1% (inactive),105,72.5,,61.4,
Cc1c(/C=N/Nc2ccc(C(=O)O)cc2)c2ccccc2n1C,96.2% (inactive),105% (inactive),,,103% (inactive),95.5% (inactive),91.7% (inactive),81.6,82.6,91.3,95.8,
CCCc1nn(C)c2c1C(c1cccnc1)C(C#N)=C(N)O2 (configuration not stated),101% (inactive),97.4% (inactive),,,97.8% (inactive),98.3% (inactive),111% (inactive),,,106,,
CCN(CC)c1ccc2cc(C(=O)O)c(=O)oc2c1,95.1% (inactive),126% (inactive),,,110% (inactive),105% (inactive),94.4% (inactive),,,89.9,94.2,
COc1ccccc1C1C2=C(CC(C)(C)CC2=O)N(CC(=O)O)C2=C1C(=O)CC(C)(C)C2,102% (inactive),105% (inactive),,,133% (inactive),98.9% (inactive),117% (inactive),118,107,93,94,
CCCc1ccc(OCC(=O)NNC(=S)NC(=O)c2ccco2)cc1,111% (inactive),259% (active),,226,139% (inactive),123% (inactive),112% (inactive),85.2,99.3,,97.1,9.67 (inactive)
N#C/C(=C/c1ccc(N2CCOCC2)o1)c1ccc(Cl)cc1,96.8% (inactive),109% (inactive),,,104% (inactive),95.8% (inactive),104% (inactive),108,96.8,93.4,91.5,
Cc1ccc(/C=C/c2ccc(N(C)C)cc2)[n+](C)c1,101% (inactive),119% (inactive),,,133% (inactive),103% (inactive),121% (inactive),121,110,94.2,93.8,
CCOC(=O)c1cc(-c2ccc(/C=C3/C(=O)NC(=O)C(C#N)=C3C)o2)ccc1Cl,67.6% (inactive),240% (active),141,231,160% (inactive),104% (inactive),118% (inactive),103,101,,55.4,
CCN1/C(=C/C(C)=C/c2sc3ccccc3[n+]2CC)Sc2ccccc21,79.8% (inactive),243% (active),,211,133% (inactive),101% (inactive),100% (inactive),83.4,97.7,61.3,72.1,
